Reference: paper PMC11006913
Positions count from the first letter of the chain named.

Experiments:
Experiment in all cases: PBM; 200 nM protein, PBS
Conditions in all cases: dsDNA, one strand shown
[1] = biological target: T1, SIX6 (Homo sapiens, UniProt O95475 114-200, T165A)
T1 sequence: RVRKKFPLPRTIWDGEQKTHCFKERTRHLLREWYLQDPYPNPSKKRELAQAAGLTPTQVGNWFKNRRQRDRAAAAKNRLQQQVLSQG

[2] = biological target: HOXD13 (Homo sapiens, UniProt P35453 263-343, T313R)
[3] = biological target: HOXD13 (Homo sapiens, UniProt P35453 263-343)
[4] = biological target: HOXD13 (Homo sapiens, UniProt P35453 263-343, T313A)
[5] = biological target: T2, NKX2-6 (Homo sapiens, UniProt A6NCS4 118-204)
T2 sequence: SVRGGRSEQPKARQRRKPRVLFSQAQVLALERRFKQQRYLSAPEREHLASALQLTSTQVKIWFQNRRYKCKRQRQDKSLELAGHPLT

[6] = biological target: HOXC9 (Homo sapiens, UniProt P31274 178-260, R222W)
[7] = biological target: CRX (Homo sapiens, UniProt O43186 26-111, R41L)
[8] = biological target: ALX3 (Homo sapiens, UniProt O95076 139-225, N203S)
[9] = biological target: T3, NKX2-6 (Homo sapiens, UniProt A6NCS4 118-204, F151L)
T3 sequence: T2 sequence with F34L

HOXD13 (Homo sapiens, UniProt P35453 263-343, T313R), sequence (P35453 263-343 T313R): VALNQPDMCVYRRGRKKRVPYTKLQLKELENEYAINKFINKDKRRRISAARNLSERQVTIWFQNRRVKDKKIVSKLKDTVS
HOXD13 (Homo sapiens, UniProt P35453 263-343), sequence (P35453 263-343): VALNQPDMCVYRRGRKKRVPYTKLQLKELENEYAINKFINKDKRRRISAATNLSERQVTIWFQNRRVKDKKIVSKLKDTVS
HOXC9, sequence (P31274 178-260 R222W): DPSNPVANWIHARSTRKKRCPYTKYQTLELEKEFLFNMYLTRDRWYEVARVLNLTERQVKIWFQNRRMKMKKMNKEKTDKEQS
HOXD13 (Homo sapiens, UniProt P35453 263-343, T313A), sequence (P35453 263-343 T313A): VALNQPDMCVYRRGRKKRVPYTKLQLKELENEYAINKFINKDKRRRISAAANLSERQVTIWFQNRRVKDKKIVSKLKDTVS
ALX3, sequence (O95076 139-225 N203S): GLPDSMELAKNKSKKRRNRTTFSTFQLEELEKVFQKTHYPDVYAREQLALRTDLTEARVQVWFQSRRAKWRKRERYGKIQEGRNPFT
CRX, sequence (O43186 26-111 R41L): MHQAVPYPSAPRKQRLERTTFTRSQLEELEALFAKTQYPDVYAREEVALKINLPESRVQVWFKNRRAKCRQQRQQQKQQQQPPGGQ

Sequence: GACACCGA
- binding signal [1]: 10.4 upbm affinity estimate (log intensity, higher = more binding, comparable within an allelic series)

Sequence: CGACACCG
- binding signal [1]: 10.2 upbm affinity estimate (log intensity, higher = more binding, comparable within an allelic series)

Sequence: CCTCCGCC
- binding signal [2]: 9.44 upbm affinity estimate (log intensity, higher = more binding, comparable within an allelic series)
- binding signal [3]: 9.44 upbm affinity estimate (log intensity, higher = more binding, comparable within an allelic series)
- binding signal [4]: 9.54 upbm affinity estimate (log intensity, higher = more binding, comparable within an allelic series)

Sequence: ACTGACAC
- binding signal [1]: 10.4 upbm affinity estimate (log intensity, higher = more binding, comparable within an allelic series)

Sequence: AGGGTGTC
- binding signal [1]: 10.5 upbm affinity estimate (log intensity, higher = more binding, comparable within an allelic series)

Sequence: GTGTCAAA
- binding signal [1]: 10.3 upbm affinity estimate (log intensity, higher = more binding, comparable within an allelic series)

Sequence: CGGGTGTC
- binding signal [1]: 10.4 upbm affinity estimate (log intensity, higher = more binding, comparable within an allelic series)

Sequence: GATTATGA
- binding signal [5]: 11.2 upbm affinity estimate (log intensity, higher = more binding, comparable within an allelic series)

Sequence: ACTTGTTC
- binding signal [5]: 11.7 upbm affinity estimate (log intensity, higher = more binding, comparable within an allelic series)

Sequence: CTTGACAC
- binding signal [1]: 10.3 upbm affinity estimate (log intensity, higher = more binding, comparable within an allelic series)

Sequence: GACACCAA
- binding signal [1]: 10.5 upbm affinity estimate (log intensity, higher = more binding, comparable within an allelic series)

Sequence: AGTGCTAA
- binding signal [5]: 12 upbm affinity estimate (log intensity, higher = more binding, comparable within an allelic series)

Sequence: GTGTCACA
- binding signal [1]: 10.7 upbm affinity estimate (log intensity, higher = more binding, comparable within an allelic series)

Sequence: GTACTAGA
- binding signal [5]: 12.1 upbm affinity estimate (log intensity, higher = more binding, comparable within an allelic series)

Sequence: CAATTCAA
- binding signal [5]: 11.8 upbm affinity estimate (log intensity, higher = more binding, comparable within an allelic series)

Sequence: TCTATAAA
- binding signal [2]: 11 upbm affinity estimate (log intensity, higher = more binding, comparable within an allelic series)
- binding signal [3]: 12.2 upbm affinity estimate (log intensity, higher = more binding, comparable within an allelic series)
- binding signal [4]: 11.9 upbm affinity estimate (log intensity, higher = more binding, comparable within an allelic series)
- binding signal [6]: 11 upbm affinity estimate (log intensity, higher = more binding, comparable within an allelic series)

Sequence: ATATAAAT
- binding signal [2]: 10.8 upbm affinity estimate (log intensity, higher = more binding, comparable within an allelic series)
- binding signal [4]: 11.6 upbm affinity estimate (log intensity, higher = more binding, comparable within an allelic series)
- binding signal [6]: 11 upbm affinity estimate (log intensity, higher = more binding, comparable within an allelic series)

Sequence: TAATATAA
- binding signal [2]: 10.8 upbm affinity estimate (log intensity, higher = more binding, comparable within an allelic series)
- binding signal [4]: 11.6 upbm affinity estimate (log intensity, higher = more binding, comparable within an allelic series)
- binding signal [6]: 11 upbm affinity estimate (log intensity, higher = more binding, comparable within an allelic series)

Sequence: GGTGTAAA
- binding signal [1]: 10.4 upbm affinity estimate (log intensity, higher = more binding, comparable within an allelic series)

Sequence: ATTTTATA
- binding signal [2]: 10.9 upbm affinity estimate (log intensity, higher = more binding, comparable within an allelic series)
- binding signal [3]: 11.8 upbm affinity estimate (log intensity, higher = more binding, comparable within an allelic series)
- binding signal [4]: 11.9 upbm affinity estimate (log intensity, higher = more binding, comparable within an allelic series)
- binding signal [6]: 11.1 upbm affinity estimate (log intensity, higher = more binding, comparable within an allelic series)

Sequence: GGGTGTAA
- binding signal [1]: 10.4 upbm affinity estimate (log intensity, higher = more binding, comparable within an allelic series)

Sequence: GTTATTAA
- binding signal [2]: 10.7 upbm affinity estimate (log intensity, higher = more binding, comparable within an allelic series)
- binding signal [7]: 10.4 upbm affinity estimate (log intensity, higher = more binding, comparable within an allelic series)
- binding signal [8]: 8.66 upbm affinity estimate (log intensity, higher = more binding, comparable within an allelic series)

Sequence: GGTGTCGA
- binding signal [1]: 10.5 upbm affinity estimate (log intensity, higher = more binding, comparable within an allelic series)

Sequence: CCGCGCAC
- binding signal [5]: 9.44 upbm affinity estimate (log intensity, higher = more binding, comparable within an allelic series)
- binding signal [9]: 9.51 upbm affinity estimate (log intensity, higher = more binding, comparable within an allelic series)

Sequence: CACGGGTC
- binding signal [5]: 9.25 upbm affinity estimate (log intensity, higher = more binding, comparable within an allelic series)
- binding signal [9]: 9.31 upbm affinity estimate (log intensity, higher = more binding, comparable within an allelic series)

Sequence: ACGGCACG
- binding signal [5]: 9.26 upbm affinity estimate (log intensity, higher = more binding, comparable within an allelic series)
- binding signal [9]: 9.49 upbm affinity estimate (log intensity, higher = more binding, comparable within an allelic series)

Sequence: ACCCAGGC
- binding signal [5]: 8.77 upbm affinity estimate (log intensity, higher = more binding, comparable within an allelic series)
- binding signal [9]: 9.31 upbm affinity estimate (log intensity, higher = more binding, comparable within an allelic series)

Sequence: AAGTCATT
- binding signal [5]: 11.3 upbm affinity estimate (log intensity, higher = more binding, comparable within an allelic series)
- binding signal [9]: 9.8 upbm affinity estimate (log intensity, higher = more binding, comparable within an allelic series)

Sequence: CCGTAGCA
- binding signal [5]: 9.41 upbm affinity estimate (log intensity, higher = more binding, comparable within an allelic series)
- binding signal [9]: 9.46 upbm affinity estimate (log intensity, higher = more binding, comparable within an allelic series)

Sequence: CCTTAATC
- binding signal [5]: 11.3 upbm affinity estimate (log intensity, higher = more binding, comparable within an allelic series)
- binding signal [9]: 9.82 upbm affinity estimate (log intensity, higher = more binding, comparable within an allelic series)

Sequence: CGGGGGCC
- binding signal [5]: 9.04 upbm affinity estimate (log intensity, higher = more binding, comparable within an allelic series)
- binding signal [9]: 9.04 upbm affinity estimate (log intensity, higher = more binding, comparable within an allelic series)

Sequence: GCCCGCGC
- binding signal [5]: 9.29 upbm affinity estimate (log intensity, higher = more binding, comparable within an allelic series)
- binding signal [9]: 9.27 upbm affinity estimate (log intensity, higher = more binding, comparable within an allelic series)

Sequence: CACCGCGC
- binding signal [5]: 8.99 upbm affinity estimate (log intensity, higher = more binding, comparable within an allelic series)
- binding signal [9]: 9.25 upbm affinity estimate (log intensity, higher = more binding, comparable within an allelic series)

Sequence: GCGTCGCA
- binding signal [5]: 9.48 upbm affinity estimate (log intensity, higher = more binding, comparable within an allelic series)
- binding signal [9]: 9.49 upbm affinity estimate (log intensity, higher = more binding, comparable within an allelic series)

Sequence: CCACAGCG
- binding signal [5]: 8.94 upbm affinity estimate (log intensity, higher = more binding, comparable within an allelic series)
- binding signal [9]: 9.3 upbm affinity estimate (log intensity, higher = more binding, comparable within an allelic series)
